Assay results taken from the supplement of paper PMC8699584.
Several values for one entry are separate records, joined by “and”; a condition that tells them apart may be missing. Identical values can stand only once. ± gives the standard deviation of the averaged measurements.

These compounds were tested on Molm13 (assay: cell viability relative to DMSO control (bortezomib = 0%); higher = less growth inhibition). Details: 10 nM; 72 h.
In short: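 FLT3-ITD+ acute myeloid leukemia cells were dispensed onto a library of 679 approved and investigational compounds in 384-well plates, at 1000 cells per well in 50 µL and a single 10 nM dose, for 72 h. The screen was run in duplicate. Cell viability was read by CellTiter-Glo luminescence on an EnVision reader. Values were converted to percentages by per-plate linear regression between DMSO-treated cells (100%) and positive-control-treated cells (0%).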
For `O=C1c2cccc(O)c2C(=O)c2c(O)cccc21` [Antrapurol], the cell viability was 112 ± 7.6%.
`Cc1c(NC(=O)c2ccc(C(C)(C)C)cc2)cccc1-c1cn(C)c(=O)c(Nc2ccc(C(=O)N3CCOCC3)cc2)n1` was tested, and the cell viability was 106 ± 13%.
`N#Cc1c(-c2ccccc2)cc(-c2cc(Br)ccc2O)[nH]c1=O` gave a cell viability of 125 ± 30%.
In the case of `COc1ccc2c(c1)c(C1=C(c3c[nH]c4ccccc34)C(=O)NC1=O)cn2CCCN(C)C`, the cell viability is reported as 85.4 ± 2%.
With `COc1ccc(-c2oc3c(CC=C(C)C)c(O)cc(O)c3c(=O)c2O)cc1` [Icaritin] the cell viability was 117 ± 8.4%.
With `CN(C)CCOc1ccc(-c2nc(-c3ccncc3)c(-c3ccc4c(c3)CC/C4=N\O)[nH]2)cc1` the cell viability was 103 ± 23%.
`Cc1cc(C(C)Nc2ccccc2)c2nc(N3CCOCC3)cc(=O)n2c1` (stereo not given) was tested, and the cell viability was 106 ± 18%.
For `COc1ccc([C@@H]2OC[C@H]3[C@@H]2CO[C@@H]3c2ccc(O[C@@H]3O[C@H](CO)[C@@H](O)[C@H](O)[C@H]3O)c(OC)c2)cc1OC` [Forsythin], the cell viability was 123 ± 20%.
`C[C@@H]1O[C@@H](OC[C@H]2O[C@@H](Oc3c(-c4ccc(O)c(O)c4)oc4cc(O)cc(O)c4c3=O)[C@H](O)[C@@H](O)[C@@H]2O)[C@H](O)[C@H](O)[C@H]1O` [Rutin] showed a cell viability of 103 ± 1.5%.
In the case of `Cc1ccc(F)c(NC(=O)Nc2ccc(-c3cccc4[nH]nc(N)c34)cc2)c1`, the cell viability is reported as 72.2 ± 9.9%.
`C[C@@H]1O[C@@H](Oc2cc(O)c3c(=O)c(O[C@@H]4O[C@@H](C)[C@H](O)[C@@H](O)[C@H]4O)c(-c4ccc(O)cc4)oc3c2)[C@H](O)[C@H](O)[C@H]1O` [Kaempferitrin] was tested, and the cell viability was 114 ± 10%.
`O=C1NC(=O)/C(=C/c2ccc(-c3ccc(F)cc3O)o2)S1` showed a cell viability of 106 ± 2.7%.
Work on `COC(=O)c1c2c(c3ccccc3c1O)OC(C)(C)C=C2` [Mollugin] yielded a cell viability of 98 ± 1.6%.
For `Cc1ccc(CNc2ncnc3ccc(-c4ccc(CO)o4)cc23)o1`, the cell viability was 118 ± 2%.
`COc1ccc(C2CC(=O)c3c(O)cc(OC4OC(COC5OC(C)C(O)C(O)C5O)C(O)C(O)C4O)cc3O2)cc1OC` (stereo not given) [Methyl hesperidin] was tested, and the cell viability was 109 ± 12%.
`Cc1ccc(NC(=O)c2ccc(CN3CCN(C)CC3)cc2)cc1Nc1nccc(-c2cccnc2)n1` [Imatinib (mesylate)] was tested, and the cell viability was 111 ± 16%.
`S=C(NCc1ccc2c(c1)OCO2)N1CCN(c2ncnc3c2oc2ccccc23)CC1` [Amuvatinib(MP470)] showed a cell viability of 101 ± 10%.
Work on `Cn1cc(C2=C(c3cn(CCCSC(=N)N)c4ccccc34)C(=O)NC2=O)c2ccccc21` [Bisindolylmaleimide IX (mesylate)] yielded a cell viability of 99.3 ± 4.7%.
With `CN(C)S(=O)(=O)c1ccc2c(c1)/C(=C/c1cc3c([nH]1)CCCC3)C(=O)N2` the cell viability was 113 ± 3.4%.
`NS(=O)(=O)c1ccc(Nc2nc(OCC3CCCCC3)c3[nH]cnc3n2)cc1` was tested, and the cell viability was 104 ± 34%.
For `CC(C)=CCC[C@](C)(O[C@@H]1O[C@H](CO[C@@H]2O[C@H](CO)[C@@H](O)[C@H](O)[C@H]2O)[C@@H](O)[C@H](O)[C@H]1O)[C@H]1CC[C@]2(C)[C@@H]1[C@H](O)C[C@@H]1[C@@]3(C)CC[C@H](O[C@@H]4O[C@H](CO)[C@@H](O)[C@H](O)[C@H]4O)C(C)(C)[C@@H]3CC[C@]12C` [Gypenoside XVII], the cell viability was 95.8 ± 9.3%.
With `Cn1cnc(N)c2ncnc1-2` [3-Methyladenine (3-MA)] the cell viability was 98.3 ± 1.7%.
Compound `Cc1nc(Nc2ncc(C(=O)Nc3c(C)cccc3Cl)s2)cc(N2CCN(CCO)CC2)n1` [Dasatinib monohydrate] has a cell viability of 80.8 ± 25%.
`COc1cc(OC)c(C=C2C(=O)Nc3ccccc32)c(OC)c1` gave a cell viability of 104 ± 6.9%.
With `C[C@H]1[C@H](C)CC[C@]2(C(=O)O[C@@H]3O[C@H](CO[C@@H]4O[C@H](CO)[C@@H](O[C@@H]5O[C@H](C)[C@H](O)[C@@H](O)[C@H]5O)[C@H](O)[C@H]4O)[C@@H](O)[C@H](O)[C@H]3O)CC[C@]3(C)C(=CC[C@@H]4[C@@]5(C)C[C@@H](O)[C@H](O)[C@@](C)(CO)[C@@H]5CC[C@]43C)[C@H]12` [Asiaticoside] the cell viability was 108 ± 13%.
`Nc1ccc(C(=O)Nc2cccc(-c3nc(N4CCOCC4)c4oc5ncccc5c4n3)c2)cn1` was tested, and the cell viability was 104% and 101%.
Compound `N#Cc1ccc2[nH]c(O)c(-c3ccc(CN4CCOCC4)cn3)c2c1` has a cell viability of 112 ± 0.85%.
`N#CC1(c2ccc(NC(=O)c3cccnc3NCc3ccncc3)cc2)CCCC1` [Apatinib] gave a cell viability of 113 ± 10%.
`CCOC(=O)c1cnc2ccc(-c3cncc(NS(=O)(=O)c4ccccc4)c3)cn12` was tested, and the cell viability was 99.7 ± 8.9%.
`Cc1[nH]c(/C=C2\C(=O)Nc3ccccc32)c(C)c1CCC(=O)O` showed a cell viability of 107 ± 18%.
